± gives the standard deviation.
Key:
Conditions in all cases: modulator concentration 10 µM
[1] = test system: RAW-Dual (murine macrophage reporter line); experiment: NF-kB reporter (SEAP) activity fold change vs agonist alone; higher = enhanced NF-kB activity
Outline: (§1)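 Compound reached 10 μM final in each well by pin transfer, onto RAW-Dual murine macrophage reporter cells seeded at 50 000 per well in 384-well plates. After 1 hour at 37 °C, the cells were stimulated overnight with a PRR agonist. SEAP in the supernatant was read with QUANTI-Blue at 620 nm absorbance for NF-κB, and Lucia luciferase was read with QUANTI-Luc luminescence for IRF. Each signal was turned into fold change against the mean agonist-only control on the same plate, and two replicate plates were averaged with propagated errors.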

[2] = test system: RAW-Dual (murine macrophage reporter line); experiment: IRF reporter (Lucia luciferase) activity fold change vs agonist alone; higher = enhanced IRF activity
Outline: as §1

[3] = test system: RAW-Dual (murine macrophage reporter line); experiment: viability score (confluency relative to resting cells, overnight) (fraction); higher = more viable, active = viable (0.7 or more)
Outline: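 Two confluency masks, generated with IncuCyte software over all imaged wells, were applied to IncuCyte images of RAW-Dual macrophages. The cells, in 384-well plates, had been exposed overnight to 10 μM final compound. The viability score is confluency as a fraction of resting cells, and a compound met the cutoff only with both masks above 70% of resting cells.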

[4] = agonist: CpG ODN 1826 0.5 ug/mL

Compound	NF-kB reporter [1, 4]	NF-kB reporter ([1]; agonist: LPS 0.1 ug/mL)	NF-kB reporter ([1]; agonist: MPLA […])	IRF reporter ([2]; agonist: 3'3'-cGAMP 10 ug/mL)	IRF reporter ([2]; agonist: LPS 0.1 ug/mL)	IRF reporter ([2]; agonist: MPLA […])	viability score [3]
NNc1ncnc2scc(-c3ccc(Cl)cc3)c12	0.931 ± 0.071	0.867 ± 0.07	1.32 ± 0.42	0.333 ± 0.015	1.3 ± 0.15	1.48 ± 0.21	0.997 (active)
O=C(NCCO)c1cc(C(=O)NCCO)cc(C(=O)NCCO)c1	0.964 ± 0.065	1.05 ± 0.064	0.923 ± 0.054	0.981 ± 0.043	1.36 ± 0.099	1.18 ± 0.29	1.01 (active)
CC(=O)N1CCC(Cn2ccc3cccnc32)CC1	1.04 ± 0.078	1.02 ± 0.11	0.996 ± 0.048	0.949 ± 0.035	0.957 ± 0.056	1.02 ± 0.11	0.994 (active)
Cc1cnc2c(c1SCC(=O)N1CCc3ccccc31)c(=O)n(C)c(=O)n2C	1.01 ± 0.057	1.22 ± 0.18	0.916 ± 0.069	1.01 ± 0.051	1.17 ± 0.15	1.14 ± 0.25	1.01 (active)
COc1cc(O)c2c(=O)cc(-c3ccc(O)cc3)oc2c1	1.15 ± 0.098	1.04 ± 0.076	1.01 ± 0.024	0.795 ± 0.11	0.959 ± 0.049	0.798 ± 0.099	0.997 (active)
COCCOC(=O)C1=C(C)NC(C)=C(C(=O)OC(C)C)C1c1cccc([N+](=O)[O-])c1 (stereo unspecified)	0.837 ± 0.07	1.05 ± 0.064	0.88 ± 0.076	1.11 ± 0.037	1.31 ± 0.18	1.11 ± 0.13	0.979 (active)
Cl.Cl.O=C1c2c(O)ccc(O)c2C(=O)c2c(NCCNCCO)ccc(NCCNCCO)c21	0.0718 ± 0.0057	0.065 ± 0.0036	0.125 ± 0.011	0.0431 ± 0.0042	0.0592 ± 0.012	0.0943 ± 0.0079	0.388 (inactive)
O=[N+]([O-])c1ccc(Nc2ccccc2O)c2nonc12	1.74 ± 0.097	1.21 ± 0.088	1.7 ± 0.099	0.69 ± 0.023	1.55 ± 0.11	1.28 ± 0.17	0.9 (active)
COc1ccc(C(=O)C=Cc2cc(OC)c(OC)c(OC)c2)c(O)c1	1.63 ± 0.13	0.199 ± 0.018	0.273 ± 0.026	0.148 ± 0.014	0.0569 ± 0.019	0.0398 ± 0.015	0.794 (active)
Cc1ccc(S(=O)(=O)CCSc2cccc(C(=O)Nc3ccccc3)c2)cc1	0.992 ± 0.068	1.03 ± 0.087	0.909 ± 0.1	0.808 ± 0.03	1.26 ± 0.13	1.08 ± 0.098	1 (active)
CCOC(=O)C1=C(C)NC(C)=C(C(=O)OCC)C1c1cc(Cl)cc(Cl)c1OC	0.478 ± 0.064	0.44 ± 0.037	1.05 ± 0.1	1.07 ± 0.16	0.852 ± 0.039	2.23 ± 0.43	0.216 (inactive)
CC(=O)Nc1ccc(S(=O)(=O)N2CCC(Oc3cc(C)nc(C)n3)C2)cc1 (stereo unspecified)	0.919 ± 0.039	0.923 ± 0.098	1.04 ± 0.092	0.998 ± 0.08	0.936 ± 0.12	0.983 ± 0.32	0.97 (active)
CCCOc1ccc(C(=O)OCCN(CC)CC)cc1N.Cl	0.857 ± 0.14	1.03 ± 0.1	0.928 ± 0.077	1.01 ± 0.044	1.2 ± 0.19	1.44 ± 0.15	1 (active)

Source: the supplement of paper PMC10646978
